Screens deposited in PubChem BioAssay by National Center for Advancing Translational Sciences (NCATS).
An excerpt weighted towards active compounds, which were near 1.8% of everything screened.
Six1-Eya2 inh = Six1/Eya2 interaction inhibition. Q15475+O00167. AlphaScreen GST-Six1/His-Eya2 binding, biochemical; stronger effect = lower value. activity change, % (concentration not given with the values). hit rate 0.56% among 360,000. AID 651725
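Homogeneous AlphaScreen proximity assay pairing GST-Six1 with His-tagged Eya2 (added as 5X mix: 250 nM and 500 nM) in 50 mM Tris pH 8.0, 300 mM NaCl, 1 mM TCEP. Glutathione donor and nickel acceptor beads; 1 h, 37 °C, dark.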
PI4K2A inh = blocks human PI4K2A kinase activity; purified PI4K2A, ADP-Glo luminescence, 1 h; stronger effect = lower value; AID 1346378; hit rate 0.13% among 420,000; activity change, negative = inhibition, % at 76.9 µM; Q9BTU6; in the data active means activity change below about -50%; inconclusive means mostly about -30% to -49%
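Compounds are screened against recombinant PI4K2A using PI as substrate and ATP, the latter dispensed at 300 microM. Reactions run one hour at ambient temperature before ADP-Glo detection; full inhibition defined by wells lacking enzyme.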
Akt phos inh = inhibitors of Akt phosphorylation | activity change, % for hits at 50 µM | Neuro2A IGF-stimulated pAkt S473 HTRF, 20 min; stronger effect = lower value | hit rate 0.32% among 360,000; in the data active means activity change below about -80%; inconclusive means mostly about -51% to -80%
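Neuro2A cells (4,500/well, DMEM with 0.5% FBS) were treated with compound at a single 50 µM final concentration, stimulated with 6 nM IGF for 20 min at 37 °C, and lysed. Phospho-Akt Ser473 was read by HTRF as 665/615 ratio ×10^4.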
PI5P4K alpha inh = PI5P4K alpha (human) kinase inhibition | hit rate 1.2% among 330,000 | max response, % | AID 652105 | P48426 | PI5P4Kalpha enzyme, ADP-Glo luminescence, 60 min; stronger effect = lower value; active means max response of -50% or lower; inconclusive means between -30% and -50%; inactive means -30% or higher; further: value at the top dose of about 77 µM
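Reactions run in 0.038 M HEPES pH 7.4, 0.28 mM EGTA, 0.1% CHAPS and 5% DMSO, with PI5P4Kalpha, substrate, compound and 5 microM ATP final, one hour at room temperature. Readout is ADP-Glo luminescence.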
CtBP-E1A inh = inhibitors of CtBP/E1A interaction | hit rate 0.49% among 340,000 | AlphaScreen GST-E1A/His-CtBP binding, 1536-well; stronger effect = lower value | activity change, % (test concentration not listed)
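In 5 uL wells, 23 nL compound meets equimolar GST-E1A and His-CtBP (5X stock 125 nM each) for 2 h, 37 °C. Beads (5X, 50 ug/mL) then 1 h, 37 °C, dark.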
ADP-Glo interf = ADP-Glo luciferase interference, PI5P4K counter-screen; Potency, µM (doses to about 76.9 µM), hits mostly inhibitors; shares compounds with PI5P4K alpha inh; 1,100 tested, under 10 active; AID 743285; ADP-Glo detection counter-screen, luciferase luminescence, no enzyme; active means well fitted curve in the direction sought with a large enough effect; inconclusive means small, poorly fitted or top-dose-only effect, or another doubt; inactive means no such curve, though single readings can be large or run the other way
A number is an active result; . = inactive; ? = inconclusive; / = no result given. Unless noted, no stated cut-off is given here; in the data, active means activity change below about -65%; inconclusive means mostly about -30% to -63%; inactive means weaker than that.

SMILES | Six1-Eya2 inh | PI4K2A inh | Akt phos inh | PI5P4K alpha inh | CtBP-E1A inh | ADP-Glo interf
O=C(COC(=O)CCC(=O)c1ccc(Cl)cc1)NCc1ccco1 | . | . | . | -51.5 | . | .
COC(=O)c1cccc(S(=O)(=O)N2CCC(NC(=O)NC34CC5CC(CC(C5)C3)C4)CC2)c1 | . | . | . | . | . | /
CCc1sc(C(=O)Nc2ccc3c(c2)OCO3)cc1C | . | . | . | -71.8 | . | .
Cc1cccc(-n2c(=S)[nH]c3sc4c(c3c2=O)CCc2ccccc2-4)c1 | . | . | . | -77.0 | . | .
COc1ccc(NC(=S)N(CCCN2CCOCC2)C(C)c2cc3cccc(OC)c3o2)cc1 (stereo unspecified) | . | . | . | . | . | /
COc1ccc(C(=O)c2sc(Nc3ccccc3F)nc2N)cc1 | . | . | . | -80.9 | / | .
Cc1ccc(C(=O)NNC(=O)c2cccc(Br)c2)cc1 | . | . | . | . | . | /
O=C(Oc1cccc2c(O)cccc12)c1ccco1 | . | . | . | -54.1 | . | .
c1ccc(-c2nc(N3CCOCC3)c3ccccc3n2)nc1 | ? | . | . | . | ? | /
Cc1nc(NC(N)=S)sc1C(=O)Nc1ccccc1 | . | . | . | / | . | /
Nc1nc(Nc2ccccc2)sc1C(=O)c1ccccc1 | ? | . | . | -65.1 | . | .
CC(=O)N[C@@H](CS)C(=O)O | . | . | . | . | . | /
Cc1ccc(/C=C2\SC(N)=NC2=O)s1 | . | . | . | . | . | /
O=[N+]([O-])c1ccc(C[n+]2cccc3ccccc32)cc1 | . | . | . | . | . | /
Cc1cnc(NC(=O)c2sc(Nc3ccccc3)nc2N)o1 | . | . | . | -55.3 | / | .
COc1cccc(CNC(=O)Cc2ccc(NC(=O)C3=C(C)OCCS3)cc2)c1 | . | . | . | -53 | . | .
Cc1cc(C)c(NC(=O)c2sc3nc(C)cc(C)c3c2N)c(C)c1 | / | . | / | / | / | /
CC(NC(=O)c1ccnn1C)C1CCCO1 (stereo unspecified) | . | . | . | ? | / | .
COc1ccc(-n2cccc2/C=C2/NC(=O)N(c3cccc(Cl)c3)C2=O)cc1 | . | . | . | . | . | /
COc1ccc(-c2oc3ncnc(NCCCN(C)C)c3c2-c2ccc(OC)cc2)cc1 | . | . | . | . | . | /
COc1ccc(C(C(=O)Nc2c(C)cccc2C)n2c(=O)c(-c3ccco3)nc3ccccc32)cc1 (stereo unspecified) | . | ? | . | ? | . | /
CN1CCN(C(c2ccc(Br)cc2)c2cc(Cl)c3cccnc3c2O)CC1 (stereo unspecified) | ? | . | . | -84 | -90 | .
CN(CC(=O)Nc1cccc(F)c1)C(=O)c1ccc(N2CCOCC2)c([N+](=O)[O-])c1 | . | . | . | . | . | /
NC(=O)c1sc2nc3c(c(-c4ccco4)c2c1N)CCCC3 | . | . | . | . | / | /
COc1ccccc1C(=O)NC(=O)CSc1nnc(SC)s1 | . | . | . | . | . | /
SMILES | Six1-Eya2 inh | PI4K2A inh | Akt phos inh | PI5P4K alpha inh | CtBP-E1A inh | ADP-Glo interf
O=C(NCc1ccccn1)c1n[nH]c2ccccc12 | . | . | . | . | . | /
CCCCNC(=O)c1ccc2nc(-c3ccco3)c(-c3ccco3)nc2c1 | . | ? | . | -73 | . | .
NS(=O)(=O)c1ccc2c(c1)C1C=CCC1C(C1CC=CCC1)N2 (stereo unspecified) | . | . | . | -79.8 | . | .
Cc1cc2[nH]c3c4ccccc4nc(C)c3c2cc1C | . | . | . | -51.8 | . | .
Cc1ccc(-c2cc3c(n2-c2ccc(C(=O)O)cc2)CCCC3=O)cc1 | . | . | . | -78 | . | .
CCc1cc2c(NC(C(=O)O)C(C)C)ncnc2s1 (stereo unspecified) | . | . | . | . | . | /
CC(=O)Nc1cc(NC(C)=O)cc(C(=O)N2CCCC3CCCCC32)c1 (stereo unspecified) | . | . | . | -65.2 | . | .
COc1ccc(N2CC(C(=O)Nc3nc4ccc(S(C)(=O)=O)cc4s3)CC2=O)cc1 (stereo unspecified) | . | . | . | -53 | . | .
Cc1cc(C)c2oc(C(=O)Nc3ccc(S(=O)(=O)Nc4nccs4)cc3)cc(=O)c2c1 | . | . | . | . | ? | /
N=c1c2c3c(sc2ncn1CCN1CCOCC1)CCCC3 | . | . | . | . | . | /
CCOc1ccc(CC(=O)Nc2sc(Cc3ccccc3)c(C)c2C(N)=O)cc1OCC | . | . | . | -53 | . | .
Cc1ccc(/C=C/C(=O)c2ccc(C)cc2)cc1 | . | . | . | / | . | /
Cn1c(=O)oc2cc(S(=O)(=O)Nc3ccccc3)ccc21 | . | . | . | -55.3 | . | .
O=C(NCC(=O)N1CCN(C(=O)c2ccco2)CC1)c1ccc(Cl)cc1 | . | . | . | . | . | /
COc1cccc(C(=O)OCCN2CCOCC2)c1 | . | . | . | . | / | /
COc1ccc2nc(-c3ccco3)c(-c3ccco3)nc2c1 | . | . | . | -58 | . | .
COc1ccc(CCNC(=O)CNCC(c2ccccc2)N(C)C)cc1OC (stereo unspecified) | . | . | . | . | / | .
N#Cc1ccc(COC(=O)CC(NC(N)=O)c2ccc(Cl)cc2)cc1 (stereo unspecified) | . | . | . | ? | . | .
Cc1cccc(NC(=O)CN2C(=O)N/C(=C/c3cc(C)n(C)c3C)C2=O)c1 | . | . | . | . | . | /
O=S(=O)(Nc1ccc(-c2nc3cccnc3s2)cc1)c1ccc(Cl)s1 | . | . | . | -61.7 | . | .
CCCCCNC(=O)C(c1cc2ccccc2o1)n1c(=O)c(-c2ccco2)nc2ccccc21 (stereo unspecified) | . | . | . | -108 | . | .
O=C(NN1CCOCC1)c1ccc(Cl)c([N+](=O)[O-])c1 | . | . | . | . | . | /
O=C(COC(=O)C1CC1)Nc1ccc(N=Nc2ccccc2)cc1 | . | . | . | . | . | /
O=C(NC1CC1)C1=C[C@@H](c2c[nH]c3ccccc23)C[C@@H](OCc2ccc(CO)cc2)O1 | . | . | . | -50.5 | . | .
Cc1cccc(C)c1NC(=O)C(c1ccccc1)n1c(=O)c(-c2ccco2)nc2ccccc21 (stereo unspecified) | . | . | . | -52 | . | .
SMILES | Six1-Eya2 inh | PI4K2A inh | Akt phos inh | PI5P4K alpha inh | CtBP-E1A inh | ADP-Glo interf
Cc1cc(Nc2ccccc2C(=O)O)n2ncnc2n1 | . | . | . | / | . | .
O=S(=O)(NCCC1=CCCCC1)c1cccc(S(=O)(=O)N2CCOCC2)c1 | . | . | . | -62.5 | . | .
O=C(NCc1ccccc1)C(c1ccccc1F)n1c(=O)c(-c2ccco2)nc2ccccc21 (stereo unspecified) | . | . | . | -64 | . | .
Cc1ccc(C)c(-n2c3nc(=O)[nH]c(=O)c-3cc3cc([N+](=O)[O-])ccc32)c1 | . | ? | . | -65.2 | . | .
Cn1c(SCC(=O)Nc2ccc3nc(SCC(=O)N4CCCC4)sc3c2)nnc1-c1ccccc1 | . | . | . | -64 | . | .
CCC(=O)NC(C)c1cc(Cl)c2cccnc2c1O (stereo unspecified) | / | . | / | / | / | /
Cc1cc(NC(=O)c2sc(Nc3ccc(F)cc3)nc2N)no1 | . | . | . | -54.1 | . | .
CCCCC(=O)Nc1ccc(NC(=O)c2cc(OC)c(OC)c(OC)c2)cn1 | . | . | . | . | . | /
